DT40 TDP1 CPT = growth inhibition of DT40 Tdp1-/-;hTDP1 cells with camptothecin (screen for TDP1 inhibitors) | chicken DT40 Tdp1-/-;hTDP1 cells + 20 nM CPT, ATP luminescence, 48 h | Potency, µM (doses to about 46.2 µM), hits mostly inhibitors | actives 12% (n = 420,000) | AID 686979; further: nearly all actives have a fitted effect of over 55% in size
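Cell growth measured by CellTiter-Glo luminescence after a minimum 48 h, 37 C compound exposure with 20 nM CPT in Tdp1-knockout DT40 cells stably expressing hTDP1, seeded 400/well; qHTS titration format.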
ATXN viability = viability counter-screen for ATXN expression inhibitors. S2 cells (HEK-293 line with an ATXN2-luciferase reporter) viability, CellTiter-Fluor protease fluorescence, 24 h. Potency, µM (doses to about 56.7 µM), hits mostly cytotoxic. actives 0.49% (n = 400,000). AID 651635; further: nearly all actives have a fitted effect of over 40% in size
TGFb SMAD3 inh = TGF-b pathway inhibition | HepG2 CAGA-GFP TGF-b/SMAD3 reporter, GFP fluorescence, 18 h; TGF-beta stimulated, 500 pg/mL final | Potency, µM (titrated, usually from 46.1 µM), hits mostly inhibitors | actives 1.2% (n = 410,000) | AID 588855; further: nearly all actives have a fitted effect of over 65% in size
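Inhibition was scored as loss of TGF-beta-induced (500 pg/mL final, 18 hours, 37 degrees C) GFP in HEPG2 cells carrying a CAGA-GFP reporter, in DMEM with 1% FBS. Well GFP was summed per cell; Activity was normalised to unstimulated and stimulated DMSO wells, then concentration-response fitting.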
DT40 TDP1 no CPT = qHTS for Inhibitors of human tyrosyl-DNA phosphodiesterase 1 (TDP1): qHTS in cells in absence of CPT. DT40 Tdp1-/- hTDP1 cells, no CPT, ATP luminescence, 48 h. Potency, µM (highest dose often 46.2 µM), most hits filed as inhibitors. actives 15% (n = 420,000); further: nearly all actives have a fitted effect of over 55% in size
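Chicken DT40 Tdp1-/- cells stably complemented with human TDP1 were seeded at 400 cells/well with DMSO in place of 20 nM camptothecin. After compound pinning, cells grew at least 48 hr at 37 °C; viability read by CellTiter-Glo luminescence.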
ATXN2 expr inh = ATXN2 expression inhibition; HEK-293 ATXN2-luciferase reporter, luminescence, 24 h; AID 1745845; actives 0.72% (n = 360,000); Potency, µM (series often up to 57 µM), most hits filed as inhibitors; further: nearly all actives have a fitted effect of over 55% in size
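qHTS (up to 57 uM final) was run with 24 h compound exposure of reporter cells at 37 °C. Each well was multiplexed: SteadyGlo luminescence measured ATXN2-luciferase expression after a fluorogenic Gly-Phe-AFC viability readout (25 uM final).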
HepG2 viability = HepG2 cytotoxicity, counter-screen for TGF-b inhibitors. HepG2 CAGA-GFP viability, ATP luminescence, 18 h. actives 0.76% (n = 410,000). Potency, µM (doses to about 46.1 µM), usual class: cytotoxic
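HepG2 CAGA-GFP cells (1000/well, DMEM with 1% FBS) received compound, then TGF-beta at 500 pg/mL final, and were incubated 18 hours at 37 degrees C. Viability was read by CellTiter-Glo luminescence. Media-only wells were set as complete cell-killing and DMSO as no toxicity.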
Of the large screens only hits and unclear results are named; the others gave an inactive call. The list is not random: actives were taken first. Their share in the collection is about 17%. The call rests on the fitted dose curve; in most records, active means well fitted curve in the direction sought with a large enough effect; inconclusive means small, poorly fitted or top-dose-only effect, or another doubt; inactive means no such curve, though single readings can be large; an effect the other way counts as inactive or inconclusive.

C[N+](C)(C)CC(O)CC(=O)[O-] (centres undefined)	none (no result: TGFb SMAD3 inh, HepG2 viability)
CC1CCN(CCCNC(=O)c2cc(Sc3ccc(F)cc3)nc3ccccc23)CC1	DT40 TDP1 CPT 23µM, DT40 TDP1 no CPT inconclusive (no result: ATXN viability, ATXN2 expr inh)
Cc1ccc(C)c(Cn2c(=O)cc(C(F)(F)F)c3c(C)nn(C)c32)c1	none
C/C(CC(=O)Nc1ccc([N+](=O)[O-])cc1)=N\NC(=O)c1ccccc1[N+](=O)[O-]	ATXN viability inconclusive
COc1ccc(C2(N3CCN(c4cc(C)ccc4C)CC3)C(=O)c3ccccc3C2=O)cc1	DT40 TDP1 CPT inconclusive, DT40 TDP1 no CPT inconclusive
CCc1ccc(C(=O)NC2=NC(c3ccccc3F)CC(=O)N2)cc1 (centres undefined)	none
Cc1sc2nc3c(C(=O)N4CCCC4)cc(C(=O)c4ccccc4O)cn3c(=O)c2c1C	DT40 TDP1 CPT inconclusive, ATXN viability inconclusive, DT40 TDP1 no CPT 13µM
COc1ccc(S(=O)(=O)N2CCN(C(=O)CCSc3ccccc3)CC2)cc1	DT40 TDP1 CPT 12µM, TGFb SMAD3 inh inconclusive, DT40 TDP1 no CPT inconclusive
C=CCC[C@@H](Cc1ccc(F)cc1)C(=O)OC[C@H](Cc1c[nH]c2ccccc12)NC(=O)[C@H](CC=C)CC(=O)N(CCO)Cc1ccccc1	DT40 TDP1 CPT 14.6µM, ATXN viability 22.4µM, TGFb SMAD3 inh inconclusive, DT40 TDP1 no CPT 20.6µM
O=C([O-])c1ccccc1-[n+]1c(-c2ccccc2)cc(-c2ccccc2)cc1-c1ccccc1	DT40 TDP1 CPT 4.6µM, TGFb SMAD3 inh inconclusive, DT40 TDP1 no CPT 5.8µM
Cc1ccc2c(C)c(C(=O)Nc3cccnc3)oc2c1C	DT40 TDP1 CPT inconclusive
CC(C)NC(=NCc1ccc(Cl)cc1Cl)Nc1ccccc1	DT40 TDP1 CPT 13µM, ATXN viability inconclusive, TGFb SMAD3 inh inconclusive, DT40 TDP1 no CPT 5.2µM (no result: ATXN2 expr inh)
O=C(/C=C/c1cn(CC(O)CN2CCCCCC2)c2ccccc12)c1ccc(Br)cc1 (centres undefined)	DT40 TDP1 CPT 16µM, TGFb SMAD3 inh inconclusive, DT40 TDP1 no CPT 13µM, ATXN2 expr inh inconclusive (no result: ATXN viability)
O=C(CCNc1n[nH]c(=O)[nH]c1=O)N1CCOCC1	none
COc1ccc(C(=O)/C=C/c2ccccc2)cc1	DT40 TDP1 CPT inconclusive, DT40 TDP1 no CPT 23µM (no result: ATXN viability, TGFb SMAD3 inh, ATXN2 expr inh, HepG2 viability)
COc1ccccc1-c1ccnc(-n2ncc(C(=O)NCc3cccc(C)n3)c2C)n1	none (no result: TGFb SMAD3 inh, ATXN2 expr inh, HepG2 viability)
COc1cc(CNCCSc2nnnn2C)ccc1OCc1ccc(F)cc1	DT40 TDP1 CPT 18µM, DT40 TDP1 no CPT 21µM
O=C(O[C@@H]1OC2COC(=O)c3cc(O)c(O)c(O)c3-c3c(cc(O)c(O)c3O)C(=O)O[C@@H]([C@H]1O)[C@@H]2O)c1cc(O)c(O)c(O)c1	DT40 TDP1 CPT inconclusive, TGFb SMAD3 inh inconclusive, DT40 TDP1 no CPT inconclusive
COc1ccc(NC(=O)COc2cccc(C(F)(F)F)c2)cn1	DT40 TDP1 no CPT inconclusive
O=C(CCN1C(=O)/C(=C\c2ccccc2F)SC1=S)N1CCCCC1	DT40 TDP1 CPT 3.7µM, ATXN viability 20µM, DT40 TDP1 no CPT 2.9µM, ATXN2 expr inh inconclusive
CN1CCN(C(=O)c2cc(Oc3c(F)c(F)c(F)c(F)c3F)cc(C(=O)N3CCN(C)CC3)c2)CC1	TGFb SMAD3 inh inconclusive
COc1ccc(-c2nnc3ccc(SC(C)C)nn23)cc1OC	DT40 TDP1 CPT 10µM, TGFb SMAD3 inh inconclusive, DT40 TDP1 no CPT 13µM (no result: ATXN viability, ATXN2 expr inh)
CC1CCN(c2ccccc2NC(=O)c2ccc(Br)o2)CC1	DT40 TDP1 CPT 16µM, TGFb SMAD3 inh inconclusive, DT40 TDP1 no CPT inconclusive
CCCCNC(=O)C1C(c2ccccc2)=Nc2ccccc2N1C(=O)c1ccc(C)cc1 (centres undefined)	DT40 TDP1 CPT 13µM, DT40 TDP1 no CPT inconclusive (no result: ATXN viability, TGFb SMAD3 inh, ATXN2 expr inh, HepG2 viability)
CCNC(=O)NC(=O)C(C)Sc1nc2ccccc2n1CC(C)C (centres undefined)	DT40 TDP1 CPT 18µM, DT40 TDP1 no CPT 16µM
COc1ccccc1N1CCN(S(=O)(=O)c2c(C)sc3ncn(CC(=O)N(C)c4ccc(C(C)C)cc4)c(=O)c23)CC1	DT40 TDP1 CPT 13µM, DT40 TDP1 no CPT inconclusive

High-throughput results: PubChem, National Center for Advancing Translational Sciences (NCATS)
